Only some compounds are listed: those with a hit (about 1.7% of all), similar ones and a draw of the others.
Mtb hypoxia inh – Mtb hypoxia fluorescent reporter inhibition; actives 0.1% (n = 300,000); M. tuberculosis hypoxia-regulated fluorescent reporter, fluorescence; fluorescence inhibition, % (test concentration not listed); in the data active = fluorescence inhibition mostly above about 23%, no sharp cut-off; inactive = mostly below about 17%
BH1578 lux ind – quorum light induction in luxS cqsA deficient V. cholerae | V. cholerae BH1578 lux reporter, luminescence, 6 h | AID 588436 | activation, % at 18.7 µM | actives 0.16% (n = 350,000); in the data active = activation mostly above about 9.7%, no sharp cut-off; inconclusive = no clear call, values can overlap the other calls; inactive = mostly below about 3.7%
ugtP null kill – compounds lethal to S. aureus RN4220 ugtP deletion mutant | OD600 growth, 16 h | actives 0.54% (n = 330,000) | AID 1259309 | growth inhibition, % (concentration not given with the values); in the data active = growth inhibition above about 68%;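 note: plate controls were untreated wells for no effect and antibiotic for full effect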
CCHFV vOTU inh – blocks the CCHF virus ovarian tumor domain protease. CCHFV vOTU protease, Pep-AMC fluorescence. inhibition, % at 11.5 µM. actives 0.55% (n = 370,000); in the data active = inhibition above about 30%; note: 0% = vehicle wells with enzyme and 100% = no enzyme wells
PfHsp40 yeast – restores yeast growth despite PfHsp40 toxicity; AID 504582; S. cerevisiae expressing PfHsp40, growth rescue, ATP luminescence; actives 0.68% (n = 340,000); growth rescue, % at 12.5 µM; in the data active = growth rescue above about 28%, passing the limit was not always enough; inconclusive = no clear call, values can overlap the other calls;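 note: yeast W303a lacking pdr1 and pdr3 grown in galactose medium; growth measured after three days at 30 °C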
RN4220 kill – kills Staphylococcus aureus RN4220 | S. aureus RN4220 growth, OD600, 16 h | inhibition, % (test concentration not listed) | actives 0.33% (n = 330,000); in the data active = inhibition above about 85%;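 note: plate controls were untreated cells for no effect and reference antibiotic for full effect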
* hit, by the source's call; i = inactive; u = inconclusive; x = not tested or not shown; ! = a repeat was not active.

SMILES	Mtb hypoxia inh	BH1578 lux ind	ugtP null kill	CCHFV vOTU inh	PfHsp40 yeast	RN4220 kill
FC(F)(F)c1cccc(NC2=NCCCS2)c1	2.8	10.6	4.8	8.1	-1.9	2.9
CCn1cc(C(=O)O)c(=O)c2cnc(N3CCN(C(=S)NC(=O)c4ccccc4)CC3)nc21	6.1	11.0	17.5	11.3	-0.7	20.5
Cc1ccc(N=Nc2c(N)[nH]n3c(=O)cc(-c4ccccc4)nc23)cc1	x	32.1*	9.1	4.0	0.1	15.5
O=C(Cc1cccs1)Nc1cccc(-c2nc3cc4ccccc4cc3[nH]2)c1	4.9	-3.6	53.9	-34.3	77.5*	58.3
O=C(Nc1ccc(Cl)c([N+](=O)[O-])c1)C(Sc1ccccc1)c1ccccc1 (stereo not given)	3.4	i	99.2*	11.0	u	85.9*
COc1cc(NC(=O)c2ccc3c(c2)OCCO3)ccc1NC(=O)c1cccs1	-10.3	i	10.3	15.4	71.2*	4.5
CC1CCC(C(C)C)C(OC(=O)Cn2c(-c3ccc(Br)cc3)[n+](C)c3ccccc32)C1 (stereo not given)	x	-1.5	100.3*	12.0	-0.1	100.0*
O=C(c1ccco1)N1CCN(C(=O)c2ccccc2OCc2ccc(Cl)cc2)CC1	1.4	i	3.5	4.6	253.3*	3.5
COc1ccc(-c2nn(-c3ccccc3)cc2C(=O)N/N=C/c2ccc([N+](=O)[O-])o2)cc1	x	0.4	x	-14.7	-0.8	x
CCc1nc2c(OCCC3CCCCC3)cccn2c1N(C)C(=O)C1CC1	x	i	x	x	x	x
N#CCSc1nc(-c2ccccc2)cs1	x	-0.6	-12.8	0.0	35.5*	7.4
Cc1ccc(NC(=O)c2cc(N3C(=O)C=CC3=O)ccc2N2CCOCC2)cc1Cl	6.0	-0.3	33.8	-5.0	36.1*	7.6
Cc1c(C=NNC(=O)c2cccs2)c2ccccc2n1Cc1ccccc1Cl	9.4	x	3.3	x	x	4.0
Cc1cccc(NC(=S)NC(C)CCc2ccccc2)c1 (stereo not given)	-1.9	-3.1	20.0	13.1	95.6*	-1.9
CC[n+]1c(/C=C/c2ccc(N(C)C)cc2)ccc2ccccc21	10.5	-0.3	96.1*	11.1	19.3	98.2*
CC(C)(C)OC(=O)NCc1ccc(NC(=O)c2nc[nH]c2C(=O)NC(Cc2ccccc2)C(=O)OC(C)(C)C)cc1 (stereo not given)	-12.5	x	2.5	x	x	2.5
COc1ccc(C=NNC(=O)c2cccnc2)cc1CN1CCN(c2ccc(F)cc2)CC1	-4.5	x	15.9	x	x	30.2
N#Cc1cc([N+](=O)[O-])ccc1Oc1cccc(C=NNC(=O)c2cccc(Cl)c2)c1	1.4	x	-4.7	x	x	-2.9
CC(Cl)=CCSc1nn2c(=O)c3ccccc3nc2s1	9.6	x	-3.0	x	x	3.7
CC(C)(C)CC(=O)O/N=C(\N)c1ccccn1	x	-0.2	3.5	4.6	72.0*	6.5
CCn1c(CNc2ccc(Cl)cc2)nnc1SCc1ccccc1	11.1	0.3	-3.6	3.2	119.7*	-1.9
COc1ccc(C=NN2CCOCC2)cc1Cn1nc(C)c([N+](=O)[O-])c1C	2.8	x	-1.6	x	x	3.2
O=C(Nc1nc(-c2ccccn2)cs1)c1ccc(Br)s1	24.9	-0.3	34.3	2.2	254.6*	53.8
Cc1ccc(-c2nc(N)c3c(-c4ccc(C)cc4)nn(C(C)(C)C)c3n2)cc1	12.5	-0.1	6.2	-3.6	-0.6	-1.9
CCOC(=O)/C=C/C(=O)Nc1cccc([N+](=O)[O-])c1	14.3	-0.2	6.4	x	189.3*	7.9
SMILES	Mtb hypoxia inh	BH1578 lux ind	ugtP null kill	CCHFV vOTU inh	PfHsp40 yeast	RN4220 kill
O=C1N(c2ccc(Cl)cc2)C(c2cccnc2)N2CCCN12 (stereo not given)	4.8	-0.2	-7.3	-6.3	287.1*	-0.7
CCCc1c(C(=O)NN=Cc2cccs2)nnn1-c1nonc1N	-3.9	x	1.4	x	x	0.3
COc1cccc(/C=N/NC(=O)c2nc(-c3ccccc3)cc(-c3ccccc3)n2)c1O	x	-5.1	x	2.6	253.5*	x
CCc1ccc(C(c2ccc(CC)cc2)C(Cl)Cl)cc1	x	-0.4	x	4.1	-0.8	x
c1cnc2c(c1)ccc1cccnc12	x	0.6	-4.9	2.1	57.1*	1.6
Cc1[nH]c(N=Nc2ccccc2)nc1N=Nc1ccccc1	x	i	x	6.8	80.2*	x
COc1cccc(OC)c1C(=O)N[C@@H]1C(=O)N2[C@@H]1SC(C)(C)[C@@H]2C(=O)O	x	i	x	-9.4	-0.3	x
Oc1ccccc1-c1cc(-c2ccc(F)cc2)n[nH]1	5.1	i	8.5	-5.6	170.2*	-4.4
CCOC1OC(C(=O)O)=CC(c2cn(C(C)=O)c3ccccc23)C1CCCO (stereo not given)	20.5	x	4.6	x	x	5.7
C#CCOCCOCCOCCNc1nc(N2CCN(C(=O)CCCCCCCCCCNC(=O)Cn3cc(CCCCCN)nn3)CC2)nc(N2CCN(C(=O)CCCCCCCCCCNC(=O)[C@H]([C@@H](C)CC)n3cc(CCCCN=C(N)N)nn3)CC2)n1	x	i	x	x	29.1*	x
COc1ccc(C2C=CCN(Cc3ccco3)CC(=O)N2Cc2ccc(F)cc2)cc1 (stereo not given)	17.9	x	5.3	x	x	6.5
CC(=O)N1CCN(CC(O)COc2ccc(Br)cc2)CC1 (stereo not given)	13.9	i	4.7	13.1	-0.8	1.2
COc1cc(/C=C2\SC(=O)NC2=O)ccc1Oc1ccc([N+](=O)[O-])cc1[N+](=O)[O-]	14.5	-0.4	10.7	5.5	-0.5	-6.8
Cc1ccc(S(=O)(=O)N(C(=O)c2ccncc2)c2ccc(OC(=O)c3ccncc3)cc2)c(C)c1	-3.9	-0.3	1.4	-4.2	1.7	5.3
CCCCN(C)S(=O)(=O)c1ccc(C(=O)Nc2nnc(C3=COCCO3)o2)cc1	-2.9	0.1	3.5	0.4	-0.3	14.2
CCCn1c(C(=O)OC)cc2c1ccn2-c1ccc(F)cc1	17.5	-5.0	96.8*	-0.7	2.1	15.0
CCN(CC)S(=O)(=O)c1ccc(-c2nnc(SCc3nnc(-c4ccc(C)cc4)o3)n2CC)cc1	-9.4	-0.3	-3.5	3.4	45.3*	7.3
O=C(C(=O)c1cc(Br)ccc1O)c1cc(Br)ccc1O	8.2	x	100.3*	24.7	111.8*	100.2*
OCCOCCn1c(C2CCCN2c2nc(-c3ccc(F)cc3)cs2)nc2cc(Cl)c(Cl)cc21 (stereo not given)	-1.1	-0.9	-8.9	5.0	143.4*	-12.8
O=S(=O)(N=CN1CCOCC1)c1ccc(Cl)cc1	11.1	x	9.1	x	x	5.5
O=C(CC1CCCCC1)NCC1CCCO1 (stereo not given)	x	16.7*	6.9	-6.9	-2.4	6.9
Nc1ccc(N=Nc2ccccc2O)c(N)c1	14.2	-0.4	-3.3	4.6	x	-3.5
CCCc1ccc(Oc2cc(N3CCOCC3)nc(-c3ccccc3)n2)cc1	4.6	1.0	89.1*	x	0.7	-12.0
